Assay results published in PubChem BioAssay (NCATS).
The source made the active and inactive calls.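 The calls were made as follows: active = compounds whose dose series gives a full or clear partial fitted curve of increased nuclear translocation; inconclusive = weak partial curve or effect only at the top dose; inactive = no dose-dependent translocation response.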

The molecules below were run against Glucocorticoid receptor (Homo sapiens) (UniProt P04150) (assay: GR-GFP Redistribution (AID 450)). Conditions: U2OS GR-GFP nuclear translocation, laser cytometry, 2 h; series mostly up to 20.6 µM.
Potency is read from the fitted curve at half-maximal effect.

Sequence of Glucocorticoid receptor (Homo sapiens) (P04150 whole entry, looked up): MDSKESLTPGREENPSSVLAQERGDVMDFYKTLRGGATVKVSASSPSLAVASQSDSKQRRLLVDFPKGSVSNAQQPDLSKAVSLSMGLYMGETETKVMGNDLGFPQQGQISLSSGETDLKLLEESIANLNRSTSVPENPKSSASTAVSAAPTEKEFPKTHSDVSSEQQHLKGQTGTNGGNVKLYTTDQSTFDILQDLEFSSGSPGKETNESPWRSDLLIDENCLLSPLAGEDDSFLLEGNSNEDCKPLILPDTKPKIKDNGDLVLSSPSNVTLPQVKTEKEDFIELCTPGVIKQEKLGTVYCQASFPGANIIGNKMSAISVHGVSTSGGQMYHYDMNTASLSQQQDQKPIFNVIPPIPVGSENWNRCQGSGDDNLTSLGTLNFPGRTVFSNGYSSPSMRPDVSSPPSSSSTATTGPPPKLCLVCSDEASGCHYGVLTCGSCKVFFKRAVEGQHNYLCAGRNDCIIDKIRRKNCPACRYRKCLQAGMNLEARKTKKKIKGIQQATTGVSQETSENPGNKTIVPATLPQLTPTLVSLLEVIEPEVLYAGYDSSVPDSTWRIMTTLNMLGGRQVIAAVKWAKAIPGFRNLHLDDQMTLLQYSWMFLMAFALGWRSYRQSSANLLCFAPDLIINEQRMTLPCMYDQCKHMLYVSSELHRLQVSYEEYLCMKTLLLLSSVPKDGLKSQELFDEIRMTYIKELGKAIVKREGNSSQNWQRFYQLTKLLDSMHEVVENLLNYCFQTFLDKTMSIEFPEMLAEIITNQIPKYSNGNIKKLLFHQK

| Structure (SMILES) | Potency |
| --- | --- |
| CCCCOc1ccc(C(=O)N2CCCC2C(=O)O)cc1 (centres undefined) | > 20.6 µM (inactive) |
| CC(C)C(C(=O)Nc1ncn[nH]1)N1C(=O)c2ccccc2C1=O (centres undefined) | > 20.6 µM (inactive) |
| CCOC(=O)NC(O)C(=O)c1cccs1 (centres undefined) | > 20.6 µM (inactive) |
| CCCCOc1ccc(C(=O)Nn2cnnc2)cc1 | > 20.6 µM (inactive) |
| Nc1nc(NC(=O)c2cccs2)nn1-c1ccccc1 | > 20.6 µM (inactive) |
| CSc1nnc(C)c(=O)[nH]1 | > 20.6 µM (inactive) |
| COCCNc1ncnc2c1cnn2-c1ccc(Cl)cc1 | > 20.6 µM (inactive) |
| CC1CCN(c2ncnc3c2cnn3Cc2ccc(Cl)cc2)CC1 | > 20.6 µM (inactive) |
| Cn1c(N2CCN(c3ccccn3)CC2)nc2c1c(=O)n(Cc1ccccc1Cl)c(=O)n2C | > 20.6 µM (inactive) |
| CC1CN(c2oc(-c3ccccc3Cl)nc2C#N)CC(C)O1 (centres undefined) | > 20.6 µM (inactive) |
| CCCCOC(=O)c1ccc(NC(=O)CSc2nncn2C)cc1 | > 20.6 µM (inactive) |
| COCCNc1oc(-c2ccc(C)cc2)nc1C#N | > 20.6 µM (inactive) |
| COc1ccc(Nc2nnc(C)c3ccccc23)cc1C(N)=O | > 20.6 µM (inactive) |
| COc1ccc(N2C(=O)C3C(C2=O)C2C=CC3C23CC3)c(OC)c1 (centres undefined) | > 20.6 µM (inactive) |
